Results on 176 sequences are retold here after PMC10668032, “Altered binding affinity of SIX1-Q177R correlates with enhanced WNT5A and WNT pathway effector expression in Wilms tumor”.

The full ranking holds about 33,000 sequences; the median of “e-score” is about -0.05, and the highest 2% start at about 0.38. Only a selection was taken, and the highest values are over-represented in it overall.

In the experiment the target is T1, SIX1-Q177R homeodomain (human, UniProt Q15475 108-198, Q177R).
T1 sequence: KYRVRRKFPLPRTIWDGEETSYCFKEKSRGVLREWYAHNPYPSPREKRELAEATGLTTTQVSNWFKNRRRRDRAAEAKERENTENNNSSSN
The experiment in a line: universal protein binding microarray; Universal all-10-mer PBM (8x60K, AMADID 030236), 300 nM GST-tagged protein, Alexa Fluor 488 anti-GST; buffer, salt, pH and temperature not stated (as in Berger); high values mean tight binding. To be noted: protein: ivt; tags: N-terminal GST; dsDNA, one strand shown. Put shortly:
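GST-tagged homeodomains were made by in vitro transcription/translation and quantified by anti-GST western blot against a recombinant GST standard curve. They were applied in duplicate at 300 nM final concentration to universal 'all 10-mer' protein binding microarrays (8×60K format). Binding was quantified as 8-mer E-scores with the Universal PBM Analysis Suite.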
Take ATGCGACA: the binding signal came to 0.198 ± 0.03 E-score. As for GGGATCGA, the binding signal is 0.257 ± 0.0548 E-score.

On to CACAACAC, for which the binding signal was determined as 0.38 ± 0.0127 E-score. With CCCAAAAC the figure was 0.193 ± 0.0284 E-score; with GGAGTAAA, 0.222 ± 0.0733 E-score; with AGGACACA, 0.224 ± 0.0724 E-score.

For the sequence CTACCCCC, the binding signal turned out to be 0.268 ± 0.0213 E-score.

Take AACACGAT: the binding signal came to 0.358 ± 0.00931 E-score. Then GGGATCAA, with 0.189 ± 0.0285 E-score; and CGCTCTAC, with 0.157 ± 0.026 E-score; and CCCAGGCG, with 0.167 ± 0.0378 E-score.

Consider GAGTGCAC, for which the binding signal came to 0.195 ± 0.00266 E-score.

Consider CACCTCCA, for which the binding signal was 0.293 ± 0.0179 E-score. With GTTCGGTA the figure was 0.156 ± 0.0218 E-score; with GGTATCAA, 0.325 ± 0.0148 E-score. With ACGCCCAC the figure was 0.208 ± 0.00669 E-score. With GGGGTCTA the figure was 0.229 ± 0.0526 E-score.

For AAGTAGTG, the binding signal came to 0.27 ± 0.0294 E-score. With GGTGATAC the figure was 0.313 ± 0.00834 E-score; with CGATACTC, 0.211 ± 0.00408 E-score. With CTGACACC the figure was 0.4913 ± 0.00298 E-score; with ACCAACAC, 0.41011 ± 0.000354 E-score; with GAGTCACA, 0.26 E-score. Take AGCACACT: the binding signal worked out at 0.163 ± 0.0222 E-score. Then GTATACCA, with 0.152 ± 0.0219 E-score. With AGACACCT the figure was 0.4528 ± 0.0033 E-score; with GTGTTCCA, 0.361 ± 0.00459 E-score; with AGCGTGTA, 0.419 ± 0.0156 E-score. With CCCAAACG the figure was 0.169 ± 0.00462 E-score.

Regarding CGCCCGAC, the binding signal came to 0.184 ± 0.0127 E-score.

AGATTACA: the binding signal amounted to 0.23 ± 0.00802 E-score. With CTAGCACC the figure was 0.203 ± 0.0347 E-score; with CTACGACA, 0.172 ± 0.0171 E-score. With ACGCACGA, the binding signal turned out to be 0.277 ± 0.005 E-score. As for CACTGGGC, the binding signal was 0.154 ± 0.00412 E-score. Then CTGCACCC, with 0.209 ± 0.0458 E-score; and AACACTGA, with 0.35 ± 0.0172 E-score; and CACACCTC, with 0.403 ± 0.00914 E-score. Then TAACACCA, with 0.477 ± 0.00686 E-score; and CACCAGGA, with 0.25 ± 0.00664 E-score; and ACACCTGT, with 0.46033 ± 0.000212 E-score. With CACGTGCG, the binding signal came to 0.171 ± 0.0176 E-score.

For CACCCGTG, the binding signal was determined as 0.3705 ± 0.00306 E-score.

In the case of CTGACGCC, the binding signal was found to be 0.185 ± 0.012 E-score. For the sequence AGTTAAGA, the binding signal was determined as 0.155 ± 0.00537 E-score. With GTGTGCCA the figure was 0.242 ± 0.0264 E-score.

In the case of AGTGGATC, the binding signal amounted to 0.216 ± 0.0109 E-score. With CGTGTTTA the figure was 0.346 ± 0.0127 E-score; with CTACCACA, 0.154 ± 0.0418 E-score.

Take CACTTCCA: the binding signal amounted to 0.202 ± 0.0394 E-score. Then CCCTGCAC, with 0.178 ± 0.0222 E-score.

CCCAACAA: the binding signal turned out to be 0.199 ± 0.00812 E-score. With CTGCGACA, the binding signal came to 0.195 ± 0.00854 E-score. With AGTGTATG the figure was 0.36 ± 0.013 E-score; with AAGTGTTC, 0.285 ± 0.0294 E-score. With CTTACACA the figure was 0.231 ± 0.0061 E-score; with ACAACACA, 0.232 ± 0.0598 E-score.

For CAAACACC, the binding signal stood at 0.4485 ± 0.00209 E-score. Then ATAACACC, with 0.479 ± 0.0087 E-score; and CCCCCCTA, with 0.232 ± 0.01 E-score. With CCCGGACA the figure was 0.233 ± 0.00728 E-score. Then AGGGTAAG, with 0.152 ± 0.023 E-score; and AAGTTACA, with 0.171 ± 0.00584 E-score.

In the case of GCACCGAA, the binding signal was determined as 0.156 ± 0.0137 E-score. With CACCACGG the figure was 0.226 ± 0.00882 E-score; with ACCCCGAA, 0.228 ± 0.0524 E-score. In the case of CGGGGTCC, the binding signal is 0.241 ± 0.0168 E-score. For CCCCCTGC, the binding signal is 0.156 ± 0.0255 E-score. Regarding CGAGTCGA, the binding signal is 0.151 ± 0.006 E-score. Then GATCACAC, with 0.324 ± 0.0116 E-score; and CTCCCCAA, with 0.28 ± 0.0223 E-score. TACCCTGA: the binding signal is 0.185 ± 0.0156 E-score.

In the case of TGACCCCA, the binding signal came out at 0.279 ± 0.0177 E-score. Then AAGACACT, with 0.3744 ± 0.00267 E-score; and ACCCCCCT, with 0.302 ± 0.0219 E-score. In the case of AGACACTA, the binding signal turned out to be 0.343 ± 0.00686 E-score. Then CACCTGCG, with 0.26 ± 0.0138 E-score; and GACCCCAC, with 0.2185 ± 0.00167 E-score; and GCACACGA, with 0.214 ± 0.0114 E-score. Take CGTGTCAC: the binding signal is 0.462 ± 0.0133 E-score. Then CTGAACAC, with 0.4224 ± 0.00137 E-score; and CCGACACA, with 0.295 ± 0.0445 E-score. Then GGGGTTGA, with 0.2 ± 0.025 E-score; and ACCTCGGA, with 0.175 ± 0.0387 E-score; and CGTGTGTA, with 0.296 ± 0.0261 E-score. With ACAGGGTG the figure was 0.222 ± 0.00416 E-score; with CACCTAGA, 0.276 ± 0.00873 E-score.

Turning to ACGATACC, the binding signal came out at 0.3575 ± 0.00339 E-score. Then GGTGTCCA, with 0.48 ± 0.00796 E-score. Then ATTGACTC, with 0.162 ± 0.0495 E-score; and GGTGTCGA, with 0.4869 ± 0.00312 E-score; and TGACACCA, with 0.4915 ± 0.00377 E-score.

Consider AATACACT, for which the binding signal was 0.327 ± 0.0629 E-score.

As to GAACACAC, the binding signal stood at 0.319 ± 0.0348 E-score. Then ACACCTTC, with 0.46 ± 0.0107 E-score; and AGGGTGGG, with 0.176 ± 0.00829 E-score. Then TCCCGACA, with 0.155 ± 0.0127 E-score; and CACCCATC, with 0.277 ± 0.0196 E-score; and CAGGGGTC, with 0.242 ± 0.0124 E-score. With TCTCAACA the figure was 0.219 ± 0.0267 E-score. For GTGTAACA, the binding signal came out at 0.445 ± 0.00891 E-score. Then GTGTGACA, with 0.436 ± 0.0156 E-score. In the case of CGATACAC, the binding signal came to 0.402 ± 0.0188 E-score. Then CTACACGC, with 0.4033 ± 0.000742 E-score; and AGGTGTCG, with 0.4794 ± 0.00471 E-score; and AGGGTGTC, with 0.4879 ± 0.00164 E-score. With CTGGTATC the figure was 0.274 ± 0.0156 E-score. Consider GGGTAAAC, for which the binding signal turned out to be 0.193 ± 0.00601 E-score. Then GGAGGACA, with 0.246 ± 0.019 E-score; and GGGTCCCA, with 0.1517 ± 0.0014 E-score. As to ACCCGGAC, the binding signal was 0.171 ± 0.0263 E-score. With CACTTGAA the figure was 0.202 ± 0.00417 E-score. Then ACCGCGGT, with 0.187 ± 0.0496 E-score. Then CACCTTGG, with 0.344 ± 0.0104 E-score; and CACGGCTC, with 0.154 ± 0.0275 E-score. Regarding ACCCTAGG, the binding signal turned out to be 0.1523 ± 0.00136 E-score. With CACTCGAG the figure was 0.172 ± 0.0369 E-score; with GACTCCTC, 0.166 ± 0.0214 E-score; with CCCCAAAC, 0.197 ± 0.0113 E-score. With GTCCGACA the figure was 0.217 ± 0.042 E-score; with CCAGACAC, 0.37 ± 0.0149 E-score; with CACGAGGG, 0.189 ± 0.00843 E-score. With TCAATACA the figure was 0.212 ± 0.0334 E-score.

Turning to GGGAGTAC, the binding signal was determined as 0.2586 ± 0.000728 E-score. With CACGAACG the figure was 0.207 ± 0.0299 E-score; with CGCGACCC, 0.169 ± 0.0418 E-score; with CACGGAAA, 0.188 ± 0.0559 E-score. With GTGTCCAA the figure was 0.419 ± 0.0151 E-score; with AACCGGGT, 0.218 ± 0.0414 E-score. Then CACCGCAA, with 0.284 ± 0.0454 E-score; and ACACCCTG, with 0.4727 ± 0.000955 E-score; and GTGTTTCA, with 0.357 ± 0.00873 E-score.

For the sequence GGAAGACA, the binding signal came to 0.155 ± 0.0119 E-score. Then CCCGCACC, with 0.197 ± 0.0395 E-score; and GTGCACCA, with 0.246 ± 0.0146 E-score; and GTGTTACA, with 0.4422 ± 0.00139 E-score. Then CCAGTTTA, with 0.227 ± 0.00151 E-score; and ACTCTCCC, with 0.163 ± 0.0151 E-score; and ATACACGG, with 0.401 ± 0.0111 E-score. With GACTCCGA the figure was 0.198 ± 0.0344 E-score; with AAACCCCC, 0.24 ± 0.0528 E-score.

On to CGTGTGTC, for which the binding signal is 0.289 ± 0.0336 E-score. For ATTGAGTG, the binding signal is 0.18 ± 0.0318 E-score. Regarding AGTGCGGA, the binding signal is 0.161 ± 0.0458 E-score. Then CGGTGCTA, with 0.2 ± 0.00414 E-score; and GTCGTACA, with 0.26 ± 0.00478 E-score; and CACCGTGC, with 0.3272 ± 0.00251 E-score.

For the sequence AGACACCG, the binding signal turned out to be 0.468 ± 0.0126 E-score. With CCCGACGC the figure was 0.151 ± 0.00346 E-score; with GGGGGTTA, 0.293 ± 0.0288 E-score; with CACTACGA, 0.191 ± 0.00718 E-score. CCCCCGCC: the binding signal was 0.228 ± 0.0364 E-score.

Regarding GGAGTCCC, the binding signal was 0.171 ± 0.00561 E-score. With AATTGGGG, the binding signal turned out to be 0.17 ± 0.027 E-score. With CAACCACG the figure was 0.155 ± 0.0108 E-score; with CCCCCCTC, 0.163 ± 0.0311 E-score. With ACCTCGTG the figure was 0.208 ± 0.00536 E-score. Then ATTAACAC, with 0.416 ± 0.0363 E-score; and CACCGGGG, with 0.256 ± 0.0427 E-score; and GGGGTAAA, with 0.29 ± 0.0101 E-score. In the case of ACACGTAT, the binding signal was determined as 0.388 ± 0.00574 E-score. Then CTAGTGTA, with 0.391 ± 0.0289 E-score; and AGACGGTG, with 0.23 ± 0.0191 E-score. Then GACTACAC, with 0.428 ± 0.0046 E-score; and ACATGGGT, with 0.209 ± 0.0274 E-score.

Regarding CCCCGGAG, the binding signal turned out to be 0.261 ± 0.00517 E-score. ATACACTG: the binding signal was found to be 0.392 ± 0.00512 E-score. In the case of CGCATTAC, the binding signal worked out at 0.204 ± 0.0114 E-score. Then CACTAAAC, with 0.195 ± 0.0243 E-score. With GGAACACC the figure was 0.4735 ± 0.00301 E-score; with ATAGGTGC, 0.193 ± 0.00788 E-score. With CGGGTGCA the figure was 0.238 ± 0.0106 E-score; with ACACCATG, 0.4696 ± 0.00232 E-score.

As for ACCGGTAT, the binding signal stood at 0.212 ± 0.02 E-score. With CCTACCCC the figure was 0.227 ± 0.00219 E-score.

Consider GGGTGATA, for which the binding signal turned out to be 0.218 ± 0.0149 E-score.
